Test results published in PubChem BioAssay AID1259336 (Sattelle Laboratory, UCL Respiratory, Division of Medicine, …, 2017).
Values without a mark were called inactive. Activity calls are given as the source filed them. Rule as the data show it: active = log2 fold change growth below about -1.8; inactive = the rest.

test: C. elegans growth inhibition, whole organism, log2 fold change (AID 1259336); conditions: anthelmintic screen, hits give low values;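 also: growth scored by imaging after five days at 20 °C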

| Structure (SMILES) | log2 fold change growth |
| --- | --- |
| Cc1cc(C(=O)Nc2ccc(-c3ccccc3)cc2)no1 | -3.09 (active) |
| O=C(NCCc1c[nH]c2ccccc12)c1cc2ccccc2oc1=O | 0.481 |
| c1ccc(Oc2ccc(-c3cc(N4CCOCC4)n[nH]3)cc2)cc1 | 0.348 |
| C[C@H](c1ccc2c(c1)CCCC2)N(C)c1ncc2c(N)nc(N)nc2n1 | 0.0756 |
| Cc1cc(NCC(C)C)c2[nH]nc(-c3ccccc3)c2n1 | 0.0984 |
| Cc1cc2nc(NC(=O)C(C)(C)C)nc(Cl)c2n1Cc1ccc(Cl)cc1 | 0.316 |
| c1ccc2c(c1)CN(CC1CC1)CC1(CCN(Cc3c[nH]c4cnccc34)CC1)O2 | 0.264 |
| N#Cc1ccc(-c2cnc(N)c(-c3ccc(C(N)=O)cc3)n2)cc1 | -0.619 |
| Nc1ncc(-c2ccc(C(F)(F)F)nc2)cc1-c1ccc(C(F)(F)F)nc1 | 0.0312 |
| COc1cc(C2=NCCN2)cc2cc(-c3ccc(C4=NCCN4)cc3)oc12 | 0.303 |
| Brc1cncc(-c2cc(NCCCn3ccnc3)nc(-c3ccccc3)n2)c1 | -1.17 |
| CCc1nc2ccc(Cl)cn2c1C(=O)NCc1ccc(N2CCC(c3ccc(OC(F)(F)F)cc3)CC2)cc1 | -0.0431 |
| C[C@H]1CS(=O)(=O)CCN1/N=C/c1ccc([N+](=O)[O-])o1 | 0.236 |
| CCCc1ccc(S(=O)(=O)Nc2ccc(CN3CCN(CC4CC4)CC3)cc2)cc1 | 0.319 |
| COc1cccn2c(C(=O)N3CCCCC3)c(C(F)(F)F)nc12 | 0.258 |
